# Results from PubChem BioAssay AID2314 (National Center for Advancing Translational Sciences (NCATS), 2010).
# Among all 300,000 compounds or so, about 37,000 (12%) were called active. This is one part of a sample in which actives are shown more often than they occur. Cut-off read from the data, not from the text of the source: active = max response mostly above about 13% (no sharp cut-off); inactive = mostly below about 14%.
# Assay: Cycloheximide Counterscreen for Small Molecule Inhibitors of Shiga Toxin; note: read at 38.3 µM for the half of the compounds with a filed dose; 0% is about no effect
# Details: cell reporter, cycloheximide protein synthesis inhibition counterscreen; active compounds read high
row,SMILES,max response
1,Clc1cccc(N=C2NN=C(c3ccc4c(c3)OCCO4)CS2)c1,74.7% (active)
2,CCCC(=O)Nc1ccc2c(c1)nc(CCNC(=O)c1ccco1)n2C,-0.909% (inactive)
3,Cc1ccc(NC(=S)NC(=O)/C=C/c2ccc(Cl)cc2)cc1,8.42% (inactive)
4,Cc1nn(CCOc2ccccc2)c(=O)n1-c1ccccc1F,49.6% (active)
5,COc1ccc(N2CCN(C(=O)CSc3nnc4ncccn34)CC2)cc1,-1.32% (inactive)
6,Brc1ccc(CSc2ccc(-c3ccco3)nn2)cc1,28.4% (active)
7,COc1ccc(NC(=O)c2cnc(NS(=O)(=O)c3ccccc3)nc2)cc1,-2.55% (inactive)
8,Cc1ccc(S(=O)(=O)N(CC(O)CN2C(=O)NC(C)(C)C2=O)c2cccc([N+](=O)[O-])c2)cc1 (centres undefined),-3.67% (inactive)
9,CC(C)(C)C(=O)NC1CC2CCCC(C1)N2C(=O)Nc1ccccc1F (centres undefined),-1.8% (inactive)
10,Cc1ccc(CC2CC(=O)N(c3ccc4c(c3)OCCO4)C2=O)cc1 (centres undefined),21.2% (inactive)
11,CCOc1cc(NC(=O)c2ccco2)c(OCC)cc1NC(=O)COc1ccccc1,-3.22% (inactive)
12,CC(CN1CCOCC1)OC(=O)c1ccc(C(C)(C)C)cc1 (centres undefined),16.4% (active)
13,Cc1cc(C(F)(F)F)nc(SCC(=O)Nc2nccs2)n1,-1.23% (inactive)
14,CCOC(=O)N1CCC(NC(=O)c2cnn3ccccc23)CC1,-4.51% (inactive)
15,Cc1ccc(OCC(=O)Nc2ccccc2C(=O)NC2CC2)cc1C,-1.62% (inactive)
16,CCC(C)(C)NC(=O)C(c1ccc(O)cc1)N(C(=O)Cn1nnc2ccccc21)c1ccc(NC(C)=O)cc1 (centres undefined),-2.51% (inactive)
17,Cn1c2ccccc2c(=O)c2c(=O)n(Cc3ccco3)c(COc3ccccc3)nc21,-1.78% (inactive)
18,O=C(COc1ccc2c(c1)CCC2)N1CCN(c2ccc(F)cc2)CC1,-1.09% (inactive)
19,CCc1cc2cc(OC)ccc2nc1SCC(=O)Nc1cc(OC)c(OC)cc1C(=O)O,-1.72% (inactive)
20,CN(Cc1ccccn1)Cc1nc(-c2ccc(Cl)cc2)no1,20% (active)
21,COc1ccc2[nH]cc(/C=C(/C#N)S(=O)(=O)c3ccccc3)c2c1,-3.42% (inactive)
22,CN(CC(=O)Nc1c(Cl)cccc1Cl)C(=O)CNC(=O)C1CCCCC1,5.73% (inactive)
23,Cc1cccc(N=C2NC(=O)/C(=C/c3cn(C)c4ccccc34)S2)c1,3.29% (inactive)
24,COCC(C)NC(=O)c1ccc(Cl)c(Cl)c1 (centres undefined),0.894% (inactive)
25,Clc1ncn(CCOc2ccccc2)c1Cl,-2.48% (inactive)
26,COc1ccc2[nH]c(C(=O)N3CCN(C)CC3)c(C)c2c1,7.26% (inactive)

row,SMILES,max response
1,CCOC(=O)C1CCN(C(=O)c2ccccc2N(C)S(=O)(=O)c2ccccc2)CC1,-2.92% (inactive)
2,COc1ccc(C(=S)Nc2ccccc2)cc1,37.3% (active)
3,COc1cc(C2C(N3C(=O)c4ccccc4C3=O)C(=O)N2c2ccc(C)c(C)c2)cc(OC)c1OC (centres undefined),-1.4% (inactive)
4,CCn1c(/C=C/Nc2ccccc2)[n+](CC)c2ccc(C(=O)OCC(F)(F)F)cc21,-3.17% (inactive)
5,CCOc1ncccc1C(=O)NCCc1ccc(OC)cc1,-4.4% (inactive)
6,COc1ccccc1C(=O)N1C(CC(=O)Nc2ccccc2C)C(=O)NC2CCCCC21 (centres undefined),-3.1% (inactive)
7,CN(c1ccccc1)S(=O)(=O)c1ccc2[nH]c(=O)[nH]c2c1,-2.46% (inactive)
8,COc1cccc(OC)c1C(=O)Nc1nnc(C(C)C)s1,-1.98% (inactive)
9,Cc1ccc(NC(=S)NCCc2ccc(Cl)cc2)c(C)c1,13.7% (active)
10,COC(=O)c1cc(C(=O)NC(C)C2CC3CCC2C3)cc([N+](=O)[O-])c1 (centres undefined),-12.3% (inactive)
11,CCOc1ccc(NC(=O)CSc2nncn2C)cc1,3.07% (inactive)
12,O=C(CN1CCCCCC1)Nc1c(Cl)cc(Cl)cc1Cl,21.3% (active)
13,COc1ccc2c(c1)CCC/C2=N\OC(=O)c1ccccc1F,33% (inactive)
14,O=C(NCCc1ccccc1)c1ccc(NC2=NC3CS(=O)(=O)CC3S2)cc1 (centres undefined),3.38% (inactive)
15,O=C(O)Cn1c(Cc2ccccc2)nc2ccccc21,1.69% (inactive)
16,COc1ccccc1/C=N\Nc1cc(C)nc(-n2nc(C)cc2C)n1,-2.45% (inactive)
17,O=[N+]([O-])c1cc([N+](=O)[O-])c2cccnc2c1O,5.27% (inactive)
18,O=C(NCc1ccncc1)C(=O)NCC1OCCN1S(=O)(=O)c1ccc(Br)cc1 (centres undefined),-5.83% (inactive)
19,O=C(CN1C(=O)c2cccc3cccc1c23)Nc1ccccc1,-0.618% (inactive)
20,C/C(N)=C(/C#N)C(=O)COC(=O)c1cc(-c2ccc(C)cc2)nc2ccccc12,32.1% (active)
21,CC(C)(C)c1ccc(CCC2OCC(CN3CCOCC3)O2)cc1 (centres undefined),16.4% (inactive)
22,CCOc1ccc(N(CC)S(=O)(=O)c2cccc3nsnc23)cc1,-1.34% (inactive)
23,O=C(O)CC/C(=N\NC(=O)c1ccc(F)cc1)c1ccc(Br)cc1,35% (active)
24,C/C=C/c1ccc(OCC(O)CN2CCCCCCC2)c(OC)c1 (centres undefined),9.28% (inactive)
25,Cc1ccc(Nc2nc(N3CCOCC3)nc(N3CCOCC3)n2)cc1Cl,-3.32% (inactive)
26,O=C(N/C(=C/c1ccc(Cl)cc1)C(=O)N1CCCCC1)c1ccco1,-0.943% (inactive)

row,SMILES,max response
1,CN(C)CCCn1c(=O)n(Cc2ccccc2)c(=O)c2c3c(sc21)CCCCC3,-4.51% (inactive)
2,O=C(c1cc2c(s1)CCC2)N1CCN(c2ccccc2)CC1,35.8% (active)
3,CC(C)CC(=O)NC(=S)NCc1ccccc1,3.76% (inactive)
4,COc1ccc(/C=N/Nc2ccccc2C(=O)O)cc1,38.9% (active)
5,O=C(Cc1ccsc1)N1CCN(S(=O)(=O)c2cc(C(F)(F)F)cc(C(F)(F)F)c2)CC1,-2.13% (inactive)
6,O=C(CSc1ccc(-c2ccccn2)nn1)Nc1ccccc1,20% (active)
7,CCn1c(SCC(=O)NC2CC2)nnc1-c1ccccn1,7.07% (inactive)
8,COc1cc(OC)cc(C(=O)OCC(=O)Nc2ccc(F)cc2F)c1,1.53% (inactive)
9,Cc1nn(-c2ccccc2)c(C)c1NC(=O)CCl,17.3% (inactive)
10,O=C(COC(=O)c1ccccc1)Nc1ccccc1Sc1ccccc1,9.64% (inactive)
11,Cn1c(=O)[nH]c(=O)c2c1nc(Br)n2CCCCSc1nc2ccccc2o1,-4.25% (inactive)
12,CCCCN1C(=O)/C(=C2/Sc3ccc(Cl)cc3N2CC)SC1=S,-0.782% (inactive)
13,O=C(CN1CCN(c2ccccc2)CC1)Nc1ccc(F)cc1,0.655% (inactive)
14,O=c1c2c(-c3ccccc3)ccnc2[nH]n1-c1ccccc1,9.85% (inactive)
15,COc1ccc(C2NC(=O)c3ccccc3N2)cc1 (centres undefined),19.8% (active)
16,O=[N+]([O-])c1cc(S(=O)(=O)CCCN2CCOCC2)ccc1F,-6.03% (inactive)
17,O=C(Nc1ccccc1)N1CCN(C2c3ccccc3-c3ccccc32)CC1,-0.816% (inactive)
18,COC(=O)c1ccc(CNC(=O)C2CCC(=O)N(Cc3cccc(F)c3)C2)cc1 (centres undefined),0.912% (inactive)
19,Cc1cccc(OCC(=O)Nc2ccc(NC(=O)c3ccco3)c(C)c2)c1,6.82% (inactive)
20,O=C(c1ccc2nc(N3CCOCC3)sc2c1)N1CCN(c2ccc(Cl)cc2)CC1,1.7% (inactive)
21,COc1ccccc1N1CCN(C(=O)c2cc(=O)c3cc(C)cc(C)c3o2)CC1,-2.78% (inactive)
22,c1ccc(-n2nnnc2NC2CCCCCC2)cc1,-1.89% (inactive)
23,Nc1ccccc1Sc1ccc(C(F)(F)F)cc1[N+](=O)[O-],-0.845% (inactive)
24,CC[C@H](C)[C@H](NC(=O)[C@H](Cc1ccc(O)cc1)NC(=O)[C@@H](NC(=O)[C@H](CCCN=C(N)N)NC(=O)[C@@H](N)CC(=O)O)C(C)C)C(=O)N[C@@H](Cc1cnc[nH]1)C(=O)N1CCC[C@H]1C(=O)N[C@@H](Cc1ccccc1)C(=O)O,16% (inactive)
25,Cc1ccc(NC(=S)N/N=C2/CCCc3c(C)cc(C)cc32)cc1,-1.84% (inactive)
26,COc1cccc(CNC(=O)c2cccnc2Sc2ccc(Cl)cc2)c1,0.861% (inactive)

row,SMILES,max response
1,O=C(COC(=O)c1cccc(Br)c1)Nc1cccc2c1C(=O)c1ccccc1C2=O,25.2% (active)
2,Cn1cc([N+](=O)[O-])c(C(=O)Nc2cnn(Cc3ccc(F)cc3)c2)n1,9.36% (inactive)
3,CSc1ccc(/C=N/N2CCN(Cc3ccccc3Cl)CC2)cc1,16.6% (active)
4,O=C(CCNS(=O)(=O)c1cccs1)N1CCN(c2ccc(F)cc2)CC1,-5.58% (inactive)
5,COc1ccc(NC2=CC(=S)NC(C)(C)C2)cc1,-1.18% (inactive)
6,COc1ccc(OCC(=O)N2CCN(C(=O)COc3ccccc3)CC2)cc1,-5.08% (inactive)
7,COc1ccc(CCNC(=O)c2ccccc2-c2ccccc2C(=O)O)cc1OC,-3.5% (inactive)
8,O=C(NCCCn1ccnc1)c1ccccc1F,1.63% (inactive)
9,CN(C)/C=C(\C=[N+](C)C)c1[nH]ncc1[N+](=O)[O-],-6.11% (inactive)
10,Cc1ccc(C(=O)c2coc3ccc(O)c(CN(C)C)c23)cc1,-0.656% (inactive)
11,COc1ccc(-n2cnc3cc(NCc4ccco4)ccc32)cc1,20.3% (inactive)
12,C=C(Br)Cn1c(CCCC)nc2ccccc21,3.99% (inactive)
13,Cc1nn(CCCC(=O)NCc2ccccc2Cl)c(=O)c2nccn12,-3.04% (inactive)
14,CN(c1ccccc1)S(=O)(=O)c1ccc(C(=O)NCCc2ccccc2)cc1,11.2% (inactive)
15,COc1ccc(N=Cc2c(O)[nH]c3ccccc23)cc1OC,43.7% (active)
16,COc1ccc(CC(=O)Nc2c(C(N)=O)oc3ccccc23)cc1,-1.28% (inactive)
17,Cc1ccc(NC(=O)Cn2c(=O)n(CCC(=O)NC3CCN(Cc4ccccc4)CC3)c(=O)c3ccccc32)cc1,-1.8% (inactive)
18,O=c1c(-c2ccc(Cl)cc2)[n+]([O-])c2ccccc2n1OCc1nc2ccccc2[nH]1,24.8% (active)
19,Cn1cncc1COC(=O)c1ccc(Cl)cc1,5.18% (inactive)
20,CSc1ccc(CN2C(=O)NC3(CCCCCC3)C2=O)cc1,-3.95% (inactive)
21,Cc1cccc(-n2cnc(C(=O)Nc3cccnc3)c2)n1,25.5% (active)
22,Cc1ccc(CC2C(=O)N(c3ccc(F)cc3)C(=O)C2C)cc1 (centres undefined),7.99% (inactive)
23,CC(CCc1ccc(O)cc1)NCc1ccc(Cl)cc1Cl (centres undefined),0.267% (inactive)
24,CC(C)C(=O)Nc1ccc(C(=O)NNC(=O)c2cccs2)cc1,19.4% (active)
25,Oc1ccc(-c2csc(Nc3cccnc3)n2)cc1,33.7% (active)
26,COc1cccc(NC(=O)[C@H](Cc2c[nH]c3ccccc23)NC(=O)[C@@H]2Cc3ccccc3CN2)c1,8.96% (inactive)
